Inconclusive results are not listed. A call without a number means that no potency is given here. Values without a mark were called inactive. Active and inactive are the calls of the source. Calls come from the whole dose curve; as a rule, active = well fitted curve in the direction sought with a large enough effect; inconclusive = small, poorly fitted or top-dose-only effect, or another doubt; inactive = no such curve, though single readings can be large; an effect the other way counts as inactive or inconclusive.
Columns and labels:
[1] = target: ATP-dependent 6-phosphofructokinase (Trypanosoma brucei brucei) (UniProt O15648); test: qHTS Assay to Find Inhibitors of T. brucei phosphofructokinase: hit validation (AID 492961);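 note: luminescence reports ADP formed as PFK phosphorylates fructose-6-phosphate with ATP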
In short: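 Reaction: 0.1 M triethanolamine pH 8.0, 5 mM MgCl2, F6P 0.5 mM, ATP 0.1 mM, PFK 1.25 nM, 45 min RT. Read-out: ADP-Glo luminescence. Analysis: concentration-response fits, classed by r2 and efficacy.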

[2] = qHTS profiling for inhibitors of Plasmodium falciparum proliferation (AID 504749); note: potency is the fitted concentration of half-maximal effect; for all read-outs here: nearly all actives have a fitted effect of over 60% in size; settings: P. falciparum in erythrocytes, SYBR Green DNA, 72 h; for activity, negative = inhibition: at 28.7 µM (top of the series)
In short: (§1)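 Fluorescence of SYBR Green-bound parasite DNA, read at 485/535 nm, served as the growth measure. Infected erythrocytes were cultured with compound 72 h; artemisinin (0.29 uM) and DMSO wells defined the normalization range.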

3D7 = test: as above; settings: P. falciparum in erythrocytes, SYBR Green DNA, 72 h; series mostly up to 28.7 µM
In short: as §1

AA1029 = test: as above; settings: P. falciparum in erythrocytes, SYBR Green DNA, 72 h; series mostly up to 28.7 µM
In short: as §1

AS120 = test: as above; settings: P. falciparum in erythrocytes, SYBR Green DNA, 72 h; series mostly up to 28.7 µM
In short: as §1

ATS189 = test: as above; settings: P. falciparum in erythrocytes, SYBR Green DNA, 72 h; series mostly up to 28.7 µM
In short: as §1

CP185 = test: as above; settings: P. falciparum in erythrocytes, SYBR Green DNA, 72 h; series mostly up to 28.7 µM
In short: as §1

CP191 = test: as above; settings: P. falciparum in erythrocytes, SYBR Green DNA, 72 h; series mostly up to 28.7 µM
In short: as §1

CP194 = test: as above; settings: P. falciparum in erythrocytes, SYBR Green DNA, 72 h; series mostly up to 28.7 µM
In short: as §1

CP217 = test: as above; settings: P. falciparum in erythrocytes, SYBR Green DNA, 72 h; series mostly up to 28.7 µM
In short: as §1

CP237 = test: as above; settings: P. falciparum in erythrocytes, SYBR Green DNA, 72 h; series mostly up to 28.7 µM
In short: as §1

CP238 = test: as above; settings: P. falciparum in erythrocytes, SYBR Green DNA, 72 h; series mostly up to 28.7 µM
In short: as §1

CP252 = test: as above; settings: P. falciparum in erythrocytes, SYBR Green DNA, 72 h; series mostly up to 28.7 µM
In short: as §1

CP265 = test: as above; settings: P. falciparum in erythrocytes, SYBR Green DNA, 72 h; series mostly up to 28.7 µM
In short: as §1

CP286 = test: as above; settings: P. falciparum in erythrocytes, SYBR Green DNA, 72 h; series mostly up to 28.7 µM
In short: as §1

DFO2036 = test: as above; settings: P. falciparum in erythrocytes, SYBR Green DNA, 72 h; series mostly up to 28.7 µM
In short: as §1

DIV30 = test: as above; settings: P. falciparum in erythrocytes, SYBR Green DNA, 72 h; series mostly up to 28.7 µM
In short: as §1

Dd2 = test: as above; settings: P. falciparum in erythrocytes, SYBR Green DNA, 72 h; series mostly up to 28.7 µM
In short: as §1

N140 = test: as above; settings: P. falciparum in erythrocytes, SYBR Green DNA, 72 h; series mostly up to 28.7 µM
In short: as §1

P94_40 = test: as above; settings: P. falciparum in erythrocytes, SYBR Green DNA, 72 h; series mostly up to 28.7 µM
In short: as §1

ATP-dependent 6-phosphofructokinase (Trypanosoma brucei brucei), sequence (O15648 whole entry, looked up): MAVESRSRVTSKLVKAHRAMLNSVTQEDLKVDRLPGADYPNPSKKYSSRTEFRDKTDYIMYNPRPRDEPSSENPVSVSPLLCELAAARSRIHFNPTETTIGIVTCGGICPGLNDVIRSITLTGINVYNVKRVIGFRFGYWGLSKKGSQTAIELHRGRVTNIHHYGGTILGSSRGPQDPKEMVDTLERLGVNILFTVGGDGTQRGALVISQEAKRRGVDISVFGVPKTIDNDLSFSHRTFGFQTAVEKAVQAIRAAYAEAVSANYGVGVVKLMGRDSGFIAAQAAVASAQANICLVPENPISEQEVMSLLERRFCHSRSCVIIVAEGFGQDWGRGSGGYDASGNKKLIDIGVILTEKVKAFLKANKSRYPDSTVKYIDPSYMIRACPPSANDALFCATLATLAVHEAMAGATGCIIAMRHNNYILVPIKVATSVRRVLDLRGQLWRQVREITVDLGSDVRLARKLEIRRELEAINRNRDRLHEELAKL

With `NC(=O)C1CC2(NC(=O)NC2=O)c2cc(F)ccc2O1` (stereo not given) the Potency [1] was “inactive”, the activity, negative = inhibition ([2]; parasite line A) was 9.13% and the activity, negative = inhibition ([2]; parasite line B) was 7.45%. For the same molecule, the Potency (3D7) was “inactive”, the Potency (AA1029) was “inactive” and the Potency (AS120) was “inactive”. For the same molecule, the Potency (ATS189) was “inactive”, the Potency (CP185) was “inactive” and the Potency (CP191) was “inactive”. The Potency (CP194) was “inactive”, the Potency (CP217) was “inactive” and the Potency (CP237) was “inactive”. The Potency (CP238) was “inactive”, the Potency (CP252) was “inactive” and the Potency (CP265) was “inactive”. For the same molecule, the Potency (CP286) was “inactive”, the Potency (DFO2036) was “inactive” and the Potency (DIV30) was “inactive”. For the same molecule, the Potency (Dd2) was “inactive”, the Potency (N140) was “inactive” and the Potency (P94_40) was “inactive”.

With `CC[C@H](C)[C@H]1O[C@]2(CC[C@@H]1C)C[C@@H]1C[C@@H](C/C=C(\C)[C@H](O[C@@H]3C[C@H](OC)[C@H](O[C@@H]4C[C@H](OC)[C@@H](O)[C@H](C)O4)[C@H](C)O3)[C@@H](C)/C=C/C=C3\CO[C@@H]4[C@H](O)C(C)=C[C@@H](C(=O)O1)[C@]34O)O2` the Potency [1] was “inactive”, the Potency ([2]; parasite line A) was 355 nM (active) and the Potency ([2]; parasite line B) was 794 nM (active). The Potency (3D7) was 1410 nM (active), the Potency (AA1029) was 1000 nM (active) and the Potency (AS120) was 1000 nM (active). For the same molecule, the Potency (ATS189) was 891 nM (active), the Potency (CP185) was 1000 nM (active) and the Potency (CP191) was 794 nM (active). For the same molecule, the Potency (CP194) was 1350 nM (active), the Potency (CP217) was 794 nM (active) and the Potency (CP237) was 2240 nM (active). The Potency (CP238) was 1260 nM (active), the Potency (CP252) was 794 nM (active) and the Potency (CP265) was 794 nM (active). For the same molecule, the Potency (CP286) was 1260 nM (active), the Potency (DFO2036) was 794 nM (active) and the Potency (Dd2) was 2240 nM (active). The Potency (N140) was 1000 nM (active) and the Potency (P94_40) was 1120 nM (active).

In the case of `C[n+]1c2cc(N)ccc2cc2ccc(N)cc21`, the Potency [1] is reported as “inactive”, the Potency ([2]; parasite line A) is reported as 398 nM (active) and the Potency ([2]; parasite line B) is reported as 1000 nM (active). The Potency (3D7) was 398 nM (active), the Potency (AA1029) was 708 nM (active) and the Potency (AS120) was 1000 nM (active). For the same molecule, the Potency (ATS189) was 1120 nM (active), the Potency (CP185) was 631 nM (active) and the Potency (CP191) was 282 nM (active). For the same molecule, the Potency (CP194) was 1200 nM (active), the Potency (CP217) was 891 nM (active) and the Potency (CP237) was 282 nM (active). For the same molecule, the Potency (CP238) was 708 nM (active), the Potency (CP252) was 794 nM (active) and the Potency (CP265) was 1260 nM (active). For the same molecule, the Potency (CP286) was 178 nM (active), the Potency (DFO2036) was 355 nM (active) and the Potency (DIV30) was 1690 nM (active). For the same molecule, the Potency (Dd2) was 355 nM (active), the Potency (N140) was 631 nM (active) and the Potency (P94_40) was 631 nM (active).

For `NCCCCC(N)C(=O)O` (stereo not given), the Potency [1] was “inactive”, the activity, negative = inhibition ([2]; parasite line A) was -7.93% and the activity, negative = inhibition ([2]; parasite line B) was 13.6%. The Potency (3D7) was “inactive”, the Potency (AA1029) was “inactive” and the Potency (AS120) was “inactive”. For the same molecule, the Potency (ATS189) was “inactive”, the Potency (CP185) was “inactive” and the Potency (CP191) was “inactive”. For the same molecule, the Potency (CP194) was “inactive”, the Potency (CP217) was “inactive” and the Potency (CP237) was “inactive”. The Potency (CP238) was “inactive”, the Potency (CP252) was “inactive” and the Potency (CP265) was “inactive”. The Potency (CP286) was “inactive”, the Potency (DFO2036) was “inactive” and the Potency (DIV30) was “inactive”. The Potency (Dd2) was “inactive”, the Potency (N140) was “inactive” and the Potency (P94_40) was “inactive”.

With `CCCCC(=O)O[C@]1(C(=O)CO)CCC2C3CCC4=CC(=O)CCC4(C)C3C(O)CC21C` (stereo not given in full) the Potency [1] was “inactive”, the activity, negative = inhibition ([2]; parasite line A) was -2.08% and the activity, negative = inhibition ([2]; parasite line B) was -4.71%. For the same molecule, the Potency (3D7) was “inactive”, the Potency (AA1029) was “inactive” and the Potency (AS120) was “inactive”. The Potency (ATS189) was “inactive”, the Potency (CP185) was “inactive” and the Potency (CP191) was “inactive”. The Potency (CP194) was “inactive”, the Potency (CP217) was “inactive” and the Potency (CP237) was “inactive”. The Potency (CP238) was “inactive”, the Potency (CP252) was “inactive” and the Potency (CP265) was “inactive”. For the same molecule, the Potency (CP286) was “inactive”, the Potency (DFO2036) was “inactive” and the Potency (DIV30) was “inactive”. The Potency (N140) was “inactive” and the Potency (P94_40) was “inactive”.

With `CO/N=C(/C(=O)N[C@@H]1C(=O)N2C(C(=O)O)=C(CSc3cnns3)CS[C@H]12)c1csc(N)n1` the Potency [1] was “inactive”, the activity, negative = inhibition ([2]; parasite line A) was 8.36% and the activity, negative = inhibition ([2]; parasite line B) was 11.8%. The Potency (3D7) was “inactive”, the Potency (AA1029) was “inactive” and the Potency (AS120) was “inactive”. The Potency (ATS189) was “inactive”, the Potency (CP185) was “inactive” and the Potency (CP191) was “inactive”. For the same molecule, the Potency (CP194) was “inactive”, the Potency (CP217) was “inactive” and the Potency (CP237) was “inactive”. The Potency (CP238) was “inactive”, the Potency (CP252) was “inactive” and the Potency (CP265) was “inactive”. For the same molecule, the Potency (CP286) was “inactive”, the Potency (DFO2036) was “inactive” and the Potency (DIV30) was “inactive”. The Potency (Dd2) was “inactive”, the Potency (N140) was “inactive” and the Potency (P94_40) was “inactive”.

With `CCN(CC)CC(=O)Nc1c(C)cc(C)cc1C` the Potency [1] was “inactive”, the activity, negative = inhibition ([2]; parasite line A) was 2.56% and the activity, negative = inhibition ([2]; parasite line B) was 6.57%. For the same molecule, the Potency (3D7) was “inactive”, the Potency (AA1029) was “inactive” and the Potency (AS120) was “inactive”. For the same molecule, the Potency (ATS189) was “inactive”, the Potency (CP185) was “inactive” and the Potency (CP191) was “inactive”. The Potency (CP194) was “inactive”, the Potency (CP217) was “inactive” and the Potency (CP237) was “inactive”. The Potency (CP238) was “inactive”, the Potency (CP252) was “inactive” and the Potency (CP265) was “inactive”. The Potency (CP286) was “inactive”, the Potency (DFO2036) was “inactive” and the Potency (DIV30) was “inactive”. For the same molecule, the Potency (Dd2) was “inactive”, the Potency (N140) was “inactive” and the Potency (P94_40) was “inactive”.
